Compounds with a hit are over-represented: about 3.4% of the library has one in this group of screens.
FBW7 activator: activators of human E3 ligase FBW7; AlphaScreen FBW7–phospho-cyclin E peptide binding, activator screen; normalized activity (activation), % at 26.1 µM; Q969H0; 0.13% of 650,000 active; in the data active = normalized activity above about 1.9%;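 also: purified mutant Fbw7 with reduced substrate affinity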
MITF inh: inhibitors of human MITF. AlphaScreen MITF homodimerization, bead proximity signal. inhibition, % at 2.6 µM. 0.91% of 650,000 active; in the data active = inhibition above about 50%;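 also: 0% = vehicle wells with protein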
Target sequence (O75030 whole entry, looked up): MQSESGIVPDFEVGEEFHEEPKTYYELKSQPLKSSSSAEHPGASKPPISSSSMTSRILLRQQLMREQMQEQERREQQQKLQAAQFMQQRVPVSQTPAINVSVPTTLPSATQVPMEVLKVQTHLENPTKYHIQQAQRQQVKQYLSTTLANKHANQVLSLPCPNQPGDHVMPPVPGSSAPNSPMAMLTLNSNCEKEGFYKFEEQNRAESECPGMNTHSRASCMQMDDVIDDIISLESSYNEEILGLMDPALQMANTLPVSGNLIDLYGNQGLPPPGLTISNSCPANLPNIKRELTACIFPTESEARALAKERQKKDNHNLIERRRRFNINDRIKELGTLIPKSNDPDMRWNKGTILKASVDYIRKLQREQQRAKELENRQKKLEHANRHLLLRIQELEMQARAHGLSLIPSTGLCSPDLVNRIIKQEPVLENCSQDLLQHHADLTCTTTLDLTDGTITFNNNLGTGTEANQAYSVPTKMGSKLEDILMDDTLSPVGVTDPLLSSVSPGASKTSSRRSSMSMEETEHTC
GPR151 ag: human GPR151 activation. Q8TDV0. PathHunter beta-arrestin GPR151 cells, luminescence. activation, % at 11.2 µM. 1% of 650,000 active. AID 1508602; in the data active = activation above about 4.9%;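 also: 0% = median of compound wells and 100% = cells with positive control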
TEAD-YAP inh: TEAD-YAP interaction inhibition; HEK-TIYL cells, TEAD-Gal4/YAP UAS-luciferase luminescence; inhibition, % at 9.12 µM; 1.4% of 640,000 active; AID 1259422; in the data active = inhibition above about 32%;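 also: 0% = median of test compound wells and 100% = reference inhibitor wells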
Starred values were filed as active, the others as inactive.

SMILES | FBW7 activator | MITF inh | GPR151 ag | TEAD-YAP inh
CCc1ccc(-n2c(-c3ccc4[nH]c(C)c(C)c4c3)n[nH]c2=S)cc1 | 0 | 10 | 1 | -4
CCc1ccc(N2CC(C(=O)NCC(C)(C)CNC(=O)C3CC(=O)N(c4ccc(CC)cc4)C3)CC2=O)cc1 (stereo unspecified) | 4.5* | 13 | -1 | 9
c1ccc(-n2cnc3c(NCc4nc5ccccc5[nH]4)nc(N4CCN(c5ccccn5)CC4)nc32)cc1 | 0 | -1 | -2 | 48*
COc1ccc(NC(=O)/C=C/c2ccc([N+](=O)[O-])cc2)c(OC)c1 | 0 | -10 | 1 | 2
Cc1oc(-c2ccccc2Cl)nc1CSCC(=O)N1CCCC1 | 0 | 8 | 0 | 58*
O=c1c(Nc2cccc(Cl)c2)c(-c2ccccc2)c1=O | 0 | 9 | -1 | 1
O=C1CSC(c2c(F)cccc2Cl)N1c1ccccc1 (stereo unspecified) | 1 | 15 | 0 | -6
CC(=O)c1[nH]c(C)c(C(=O)Nc2cc(Cl)ccc2C)c1C | 0 | 17 | 0 | -1
Cc1ccc(NC(=O)N2CCCc3ccccc32)cc1 | 0 | -4 | 0 | -17
CCN1C(=O)/C(=C\c2cc(C)n(-c3ccc(OC)cc3)c2C)C(C(=O)OC)=C1C | 0 | 76* | -2 | -6
CC(C)n1cnc2c(NCc3nc4ccccc4[nH]3)nc(Nc3ccccc3)nc21 | 0 | -5 | -1 | 64*
O=C(Cn1cnc2c(-c3ccc(F)cc3)csc2c1=O)NCCc1ccccc1 | 0 | -1 | 0 | 7
O=C(Nn1c(SCC(=O)N2CCN(c3ccccc3)CC2)nc2ccccc2c1=O)c1ccc(F)cc1 | 1 | 23 | 0 | -11
O=C(Nc1ccc(Cl)cc1)C1CC(=O)N(c2ccccc2)C1 (stereo unspecified) | 0 | -9 | -1 | 1
C=CCOC(=O)C1=C(C)NC(=S)NC1c1ccc(OC)cc1 (stereo unspecified) | 0 | 6 | -1 | 5
Oc1ccc(CCNc2cc(Nc3cnccn3)ncn2)cc1 | 0 | -11 | 3 | 46*
COCCNc1ccc2ncc(-c3cccs3)n2n1 | 0 | -17 | -1 | 37*
Fc1ccccc1-c1cnn2c(NCCc3cccnc3)ccnc12 | 0 | -5 | -2 | 91*
COc1ccc(CN2CCN(C(=O)c3c(OC)cccc3OC)CC2)c(OC)c1 | 0 | 12 | 2 | 2
O=C1OC(c2ccc(Cl)c([N+](=O)[O-])c2)=N/C1=C\c1cccc(F)c1 | 2.0* | -19 | 1 | 4
c1ccc(-n2cnc3c(NCCN4CCOCC4)nc(NCCN4CCOCC4)nc32)cc1 | 0 | 7 | -1 | 6
O=C(CC1NCCNC1=O)Nc1ccccc1 (stereo unspecified) | 0 | -7 | 0 | -1
Cc1ccc(C(=O)/C=C\Nc2ccccc2[N+](=O)[O-])cc1 | 0 | 7 | -1 | -53
O=C1OC(c2ccc(Cl)c([N+](=O)[O-])c2)=N/C1=C/c1cccc(Cl)c1 | 0 | 1 | -1 | -2
Cc1cc(S(=O)(=O)N2CCCc3ccccc32)ccc1-n1cnnn1 | 2.1* | 17 | 0 | 3
SMILES | FBW7 activator | MITF inh | GPR151 ag | TEAD-YAP inh
CCOC(=O)N1CCc2c(sc(NCc3ccccn3)c2C(=O)Nc2ccc(OC)cc2OC)C1 | -1 | -1 | -1 | 48*
O=C(O)CCCCCNC(=O)COc1ccc(Cl)cc1Cl | 0 | 9 | 0 | 69*
COc1ccccc1N1C(=O)CC(S/C(N)=N/N=C(\C)c2ccc(O)cc2)C1=O (stereo unspecified) | 0 | 82* | 0 | -7
O=c1[nH]c(-c2cc(O)c(O)c(O)c2)nc2sc3c(c12)CCCC3 | 0 | -1 | 0 | 60*
CCOc1ccc(C2Oc3c(Cl)cc(Cl)cc3C=C2[N+](=O)[O-])cc1OCC (stereo unspecified) | 0 | 24 | 0 | 64*
CCOC(=O)c1c(C)[nH]c(C(=O)N/N=C\c2ccccc2O)c1C | 0 | -1 | 0 | 35*
Nc1cc(-c2cccs2)nc(N)n1 | 0 | 33 | 1 | 0
Cc1cc(C(=O)CCl)c(C)n1Cc1cccs1 | 0 | 8 | 0 | 6
COc1cccc(OCC(=O)N/N=C(\C)CC(=O)NCc2ccco2)c1 | 0 | 13 | 0 | -2
CC(Sc1nc2c(c(=O)n(C)c(=O)n2C)n1Cc1cccc(C(F)(F)F)c1)C(=O)O (stereo unspecified) | 0 | 4 | -1 | -14
COc1cc(CO)ccc1OCc1cccc(F)c1 | 0 | -22 | -1 | -44

Screens (PubChem)
